Pf growth 96h: P. falciparum growth inhibition at 96 hours; P. falciparum luciferase reporter growth, 96 h; Potency, µM (series often up to 28.7 µM), usual class: inhibitors; hit rate 6.9% among 320,000; active = well fitted inhibition curve with a large enough effect; inconclusive = small, poorly fitted or top-dose-only effect, or another doubt; inactive = no such curve, though single readings can be large or run the other way
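Compounds incubated with erythrocytes infected by luciferase-expressing P. falciparum (2% hematocrit, 0.05% parasitemia final) for 96 hours, 37 C in 5% CO2. Growth inhibition scored as decreased luciferase luminescence.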
NS1 inh: influenza NS1 inhibition; Potency, µM (top dose mostly 46.1 µM); hit rate 0.4% among 270,000; also: actives are rising curves; nearly all actives have a fitted effect of over 50% in size
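Read-out: OD600 growth recovery of NS1-expressing budding yeast. Cells grown overnight at 30C in -URA glucose medium, washed, resuspended and diluted 1:100 in 2% galactose assay medium, pH 6.0. Same strain lacking NS1 served as positive control.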
Shiga inhibitor: Shiga toxin inhibition. Vero cells, Shiga toxin protein synthesis inhibition reporter. inhibition, % at 38.7 µM. hit rate 9.2% among 290,000. AID 2315; in the data active = inhibition mostly above about 28%, no sharp cut-off; inactive = mostly below about 43%
Pf growth 48h: inhibits P. falciparum growth in the first generation, 48 h. Potency, µM (highest dose often 28.7 µM), actives largely listed as inhibitors. hit rate 5.9% among 310,000. P. falciparum luciferase growth in erythrocytes, 48 h. AID 504832; active = well fitted inhibition curve with a large enough effect; inconclusive = small, poorly fitted or top-dose-only effect, or another doubt; inactive = no such curve, though single readings can be large or run the other way
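Growth was read as firefly luciferase luminescence after a 48 h, 37 C, 5% CO2 exposure of compounds to reporter-bearing P. falciparum cultures (0.1% parasitemia, 2% hematocrit final) in Albumax-supplemented RPMI 1640.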
Cycloheximide cs: affects cycloheximide protein synthesis inhibition readout, counter-screen. AID 2314. max response, %. hit rate 12% among 300,000. cell reporter, cycloheximide protein synthesis inhibition counterscreen; in the data active = max response mostly above about 13%, no sharp cut-off; inactive = mostly below about 14%; also: read at 38.3 µM for the half of the compounds with a filed dose
SARS PLpro yeast: blocks SARS-CoV papain-like protease in a yeast assay; S. cerevisiae expressing SARS-CoV PLpro, growth rescue; Potency, µM (top dose mostly 32.9 µM), usual class: activators; hit rate 0.19% among 330,000; AID 485353; also: nearly all actives have a fitted effect of over 55% in size
Each line names hits and unclear results; the compound was inactive in the other large screens. Hits are enriched below; roughly 21% of the tested compounds scored in any of these assays. Unless noted, calls follow the shape of the full dose curve.

CCOC(=O)C1(CCc2ccccc2)CCN(Cc2ccc(C(=O)OC)cc2)CC1	Pf growth 48h inconclusive
CCOC(=O)c1sc(NC(=O)CCN2C(=O)C3CCCCC3C2=O)cc1C (configuration not stated)	Pf growth 96h inconclusive, Pf growth 48h 15µM (no result: NS1 inh, Shiga inhibitor, Cycloheximide cs)
CCC1(c2ccccc2)NC(=O)N(CC(=O)N(C)Cc2c(F)cccc2Cl)C1=O (configuration not stated)	Pf growth 96h inconclusive, NS1 inh inconclusive, Pf growth 48h inconclusive
CN(C)c1nc2c(c(=O)[nH]c(=O)n2C)n1CCOc1ccccc1	none (no result: Shiga inhibitor)
Nc1c(NC(=O)CC[n+]2ccccc2)cccc1[N+](=O)[O-]	Shiga inhibitor 96, Cycloheximide cs 46
CSc1ccccc1NC(=O)c1ccc(Cl)s1	Cycloheximide cs 30 (no result: Pf growth 96h)
CCn1cc[n+](C)c1P(c1ccccc1)c1ccccc1	Pf growth 96h inconclusive, Pf growth 48h 1.31µM
NS(=O)(=O)c1ccc(NC(=O)c2ccc(OCC3CCCO3)cc2)cc1 (configuration not stated)	none (no result: Pf growth 96h, NS1 inh, Shiga inhibitor, Pf growth 48h, Cycloheximide cs)
O=C(NCc1cccnc1)C1CCN(c2ccc(S(=O)(=O)N3CCOCC3)cc2Cl)CC1	none
CCOC(=O)Cn1ccc(NC(=O)COc2ccc(F)cc2)n1	Pf growth 96h inconclusive
CC(=O)NC[C@@H]1CN(c2ccc(N3CCOCC3)c(F)c2)C(=O)O1	Pf growth 96h 15µM (no result: NS1 inh, Shiga inhibitor, Cycloheximide cs, SARS PLpro yeast)
S=C(NCCSCc1ccc(Cl)cc1)Nc1ccccc1	Pf growth 96h inconclusive, Pf growth 48h inconclusive
Cc1nnc(SCC(=O)NNC(=O)c2ccc(F)cc2)n1Cc1ccccc1	none (no result: Pf growth 96h, NS1 inh, Shiga inhibitor, Pf growth 48h, Cycloheximide cs)
Cn1nnnc1SCc1nnc(-c2ccccc2Br)o1	Shiga inhibitor 86, Cycloheximide cs 33
Cc1c(C(=O)N2CCN(CCc3ccccc3)CC2)oc2ccccc12	none
Cc1cc(-c2nnc(-c3cccc(C(F)(F)F)c3)o2)no1	Shiga inhibitor 76.6, Cycloheximide cs 43.8
C(=C\CSc1nnnn1-c1ccccc1)/CSc1nnnn1-c1ccccc1	Pf growth 96h inconclusive, Pf growth 48h inconclusive
CC(c1ccco1)N(C(=O)c1ccc(Cl)c([N+](=O)[O-])c1)c1ccccn1 (configuration not stated)	none
CCc1ccccc1NC(=O)c1ccc(OCc2c(C)noc2C)cc1	none (no result: Pf growth 96h, NS1 inh, Shiga inhibitor, Pf growth 48h, Cycloheximide cs)
Cc1onc(-c2ccccc2Cl)c1C(=O)N1CCN(C)CC1	none
COc1ccccc1OCc1ccc(C(=O)NC(C)(C)C)o1	Cycloheximide cs 12.2
CCC(=O)NNc1nc2c(C)cccc2s1	none (no result: NS1 inh)
O=C(CN(Cc1ccccc1Cl)C(=O)c1csnn1)NCCc1ccccc1	none
CCOC(=O)c1[nH]c2c(c1-c1ccccc1)C(=O)CC(c1ccc(OC)c(OC)c1)C2 (configuration not stated)	Pf growth 96h 10µM, Pf growth 48h inconclusive, Cycloheximide cs 15
O=C(/C=C/c1ccc(F)cc1)NC(=S)NNC(=O)c1cnccn1	Pf growth 96h 8.28µM, Pf growth 48h 3.29µM
O=C(CCC(=O)c1cccs1)NNC(=O)c1cc(Cl)ccc1Cl	none (no result: Pf growth 96h, NS1 inh, Shiga inhibitor, Pf growth 48h, Cycloheximide cs)
O=C1CCC(C(=O)Nc2ccc(Cl)cc2)N1 (configuration not stated)	Pf growth 96h 5.2µM
CCC1(CC)NC(=O)N(CC(=O)OC(C)C(=O)Nc2ccc(NC(C)=O)cc2)C1=O (configuration not stated)	none (no result: NS1 inh, Shiga inhibitor, Cycloheximide cs)
Brc1ccccc1-n1nnc(-c2cccnc2)n1	Cycloheximide cs 29.3
O=C(NCC1CCCO1)c1ccc2[nH]c3c(c2c1)CCCC3 (configuration not stated)	none (no result: NS1 inh, Shiga inhibitor, Cycloheximide cs)
Oc1ccccc1-c1nc(NCC2CCCO2)c2ccccc2n1 (configuration not stated)	Pf growth 96h 10.4µM, Pf growth 48h inconclusive
CCCCc1c(O)nc(SCC(=O)NCCc2ccc(OC)c(OC)c2)[nH]c1=O	Pf growth 96h 5.86µM
C=CCc1cccc(C=Nc2c[nH]c(=O)[nH]c2=O)c1O	none (no result: Shiga inhibitor)
COc1cccc2oc(-c3ccco3)cc(=O)c12	Pf growth 48h inconclusive, Cycloheximide cs 30
C/C(=N\Nc1cccc2cccnc12)c1ccccc1O	Shiga inhibitor 46, Cycloheximide cs 36 (no result: NS1 inh)
COc1ccc(/C=N/OC(=O)Nc2ccccc2)cc1[N+](=O)[O-]	Shiga inhibitor active, Cycloheximide cs 33
Cc1cccc(CN2CCc3c(OCC(=O)NCc4ccco4)cccc3C2=O)c1	Pf growth 96h 9.28µM, Pf growth 48h 11.7µM, Cycloheximide cs 13.4
COc1ccc(/C=N/NC(=O)c2ccc(O)cc2O)cc1CSc1ccccn1	Pf growth 96h inconclusive, NS1 inh inconclusive, Shiga inhibitor 64, Cycloheximide cs 40
CCC(C)N(C(=O)COC(=O)CNC(=O)c1sc2ccccc2c1Cl)C1CCS(=O)(=O)C1 (configuration not stated)	Cycloheximide cs 46
O=C(NCCSC1CCCCC1)c1ccccc1	Pf growth 96h inconclusive, Shiga inhibitor 63, Pf growth 48h inconclusive, Cycloheximide cs 30
O=C(O)[C@H](Cc1c[nH]c2ccccc12)N1C(=O)c2ccccc2C1=O	none (no result: Pf growth 96h, Shiga inhibitor, Pf growth 48h, Cycloheximide cs, SARS PLpro yeast)
N#CCc1ccc(NC(=O)c2ccc(S(=O)(=O)N3CCOCC3)cc2)cc1	Pf growth 48h inconclusive
O=C(CSc1nc2c(sc3ccccc32)c(=O)n1CCc1ccccc1)NCc1ccco1	Pf growth 96h inconclusive (no result: Pf growth 48h)
Cc1cccc(NC(=O)NC(C)CCc2ccccc2)c1 (configuration not stated)	Pf growth 96h inconclusive, Pf growth 48h inconclusive, Cycloheximide cs 21.2
COc1cc(CCN)c(OC)c(OC)c1	none (no result: Pf growth 96h, Shiga inhibitor, Pf growth 48h, Cycloheximide cs, SARS PLpro yeast)
CC1Cc2nc(SCC(=O)NCc3ccccc3)n(Cc3ccccc3)c(=O)c2S1 (configuration not stated)	Pf growth 96h inconclusive, Pf growth 48h inconclusive
COc1cc(OC)cc(-c2cc3nc(C)c(CCC(=O)O)c(C)n3n2)c1	Pf growth 96h 9.3µM (no result: Pf growth 48h)
Cc1ccc(-n2c(C)cc(C(=O)COC(=O)C3=NNC(=O)CC3)c2C)cc1	Pf growth 48h inconclusive (no result: Pf growth 96h)
CC[C@H](C)[C@H](NC(=O)CNC(=O)[C@H](CCCNC(=N)N)NC(=O)[C@H](CO)NC(=O)[C@H](C)NC(=O)[C@H](Cc1ccc(O)cc1)NC(=O)[C@H](Cc1c[nH]c2ccccc12)NC(=O)[C@H](C)NC(=O)[C@@H]1CCCN1C(=O)[C@H](CC(N)=O)NC(=O)[C@@H](NC(=O)[C@H](CC(=O)O)NC(=O)[C@@H]1CCCN1C(=O)[C@@H](N)[C@@H](C)O)[C@@H](C)CC)C(=O)N[C@@H](CCCNC(=N)N)C(=O)N1CCC[C@H]1C(=O)N[C@H](C(=O)NCC(=O)N[C@@H](CCCNC(=N)N)C(=O)N[C@@H](Cc1ccccc1)C(N)=O)C(C)C	none (no result: Pf growth 96h, NS1 inh, Pf growth 48h, SARS PLpro yeast)
N/C(CN1CCCC1=O)=N\OC(=O)c1ccc(Cl)c(Cl)c1	Cycloheximide cs 23
O=C(NCc1csc(-c2ccccc2)n1)c1ccco1	Shiga inhibitor 60, Cycloheximide cs 27 (no result: Pf growth 48h)
COc1cccc(-c2nnc(-c3ccccc3[N+](=O)[O-])o2)c1	Shiga inhibitor 93, Cycloheximide cs 41
C/C(=N\NC(=O)C1CCCC1)c1ccc(C(C)C)cc1	Shiga inhibitor 52, Cycloheximide cs 24
CCN1CCN(CCNC(=O)c2ccc3c(c2)N(Cc2ccc(F)cc2)C(=O)c2ccccc2S3=O)CC1 (configuration not stated)	Pf growth 48h 10µM
COc1ccccc1NS(=O)(=O)c1cccc(C(=O)NNC(=O)c2ccc(O)c(Cl)c2)c1	Pf growth 96h inconclusive (no result: NS1 inh, Shiga inhibitor, Cycloheximide cs)
CCc1ccc2oc(-c3ccc(NC(C)=O)cc3)nc2c1	Shiga inhibitor 145, Cycloheximide cs 61
COc1ccc(Cl)cc1N(C(C)C(=O)NC1CCCC1)S(C)(=O)=O (configuration not stated)	none
